TDP43 rescue: inhibitors of TDP-43 toxicity in yeast | Potency, µM (titrated, usually from 46.1 µM), without a hit: top-dose growth rescue (activation), hits mostly activators | TDP-43 expressing yeast growth rescue, BacTiter-Glo, 24 h | AID 652104 | 1.8% of 410,000 active; also: % of control where 0% means no effect; nearly all actives have a fitted effect of over 50% in size
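Yeast expressing TDP-43 (pregrown in raffinose, seeded at OD600=0.02 in galactose medium) exposed to compounds 24 hr at 30 deg C. Growth read by BacTiter-Glo luminescence; rescue of toxicity appears as increased signal.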
Abeta yeast res: A-beta toxicity reversal in yeast; yeast expressing A-beta42, growth rescue, OD600, 48 h; response scale: 0% DMSO, 100% iron-clioquinol control; 0.063% of 410,000 active; AID 1347071; Potency, µM (doses to about 46.1 µM), usual class: activators; also: nearly all actives have a fitted effect of over 55% in size
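Yeast growth medium received pinned compounds, then yeast cells expressing toxic A-beta were added; plates incubated at 30 C for 48 hr. Growth read as absorbance at 600 nm, normalized to DMSO and equimolar FeCl3 plus clioquinol controls.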
aSyn rescue: alpha-synuclein toxicity inhibition in yeast. Yeast expressing alpha-synuclein, growth rescue, BacTiter-Glo, 24 h. Potency, µM (highest dose often 46.1 µM), for the others: at the top dose growth rescue (activation), usual class: activators. 0.14% of 370,000 active. AID 652106; also: % of control where 0% means no effect; nearly all actives have a fitted effect of over 65% in size
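Screening used galactose-induced yeast with toxic alpha-synuclein levels, exposed to compound for 24 hr at 30 deg C. Cell growth, read with BacTiter-Glo luminescence, gave the measured signal.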
FUS yeast rescue: rescues growth of FUS-expressing yeast; S. cerevisiae FUS-expressing, growth rescue, OD600, 24 h; Potency, µM (highest dose often 76.6 µM), actives largely listed as activators; 0.24% of 390,000 active;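 also: plate controls were DMSO vehicle for no effect and reference control for full effect; nearly all actives have a fitted effect of over 55% in size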
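Cultures pregrown in 2.5% raffinose medium are shifted to minimal medium containing 2% galactose to express toxic FUS. Compounds are tested at several concentrations. After 24hr at 30C, growth is quantified at 600 nm absorbance.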
An asterisk follows results filed as active; i = inactive; ? = inconclusive; . = not tested or not shown; [ ] = another dose, or the depositor's remark. Only some compounds are listed: those with a hit (about 2.1% of all), similar ones and a draw of the others. Calls follow the shape of the dose curve; as a rule, active = well fitted curve in the direction sought with a large enough effect; inconclusive = small, poorly fitted or top-dose-only effect, or another doubt; inactive = no such curve, though single readings can be large; an effect the other way counts as inactive or inconclusive. Potency is read from the fitted curve at half-maximal effect.

SMILES	TDP43 rescue	Abeta yeast res	aSyn rescue	FUS yeast rescue
C=CCOc1ccc(/C=C/C(=O)Nc2ccc(C(=O)NC)cc2)cc1	26%	i	-7%	i
Cc1ccc(-c2noc(CN(C3CCCCC3)S(=O)(=O)c3ccc(F)cc3)n2)cc1	2%	i	.	i
COc1ccc(OC)c(S(=O)(=O)n2nnc3ccccc32)c1	?	i	-13%	.
Cc1cccc(OCCn2c(NC(=O)c3ccco3)nc3ccccc32)c1	16µM*	i	5%	i
COc1ccccc1N1CCN(C(=O)c2cc(=O)c3c(C)cc(C)cc3o2)CC1	25µM*	i	-3%	i
COc1cc(-c2cc(OC)c3c(C)oc(C)c3c(=O)c2)ccc1OC(=O)c1cccc(Cl)c1	20µM*	i	.	?
Nc1ccc2oc(CCc3ccccc3)nc2c1	18µM*	i	-1%	i
CCOC(=O)c1nc2sc3c(c2c(=O)[nH]1)CCCC3	-3%	i	-1%	.
O=[N+]([O-])c1ccc(Sc2cccc[n+]2[O-])c2nonc12	?	i	0.56µM*	i
O=C1CC(c2ccccc2)CC(=O)C1Sc1ccc(Cl)cc1 (stereo unspecified)	10µM*	i	17%	.
O=C(OCn1nnc2ccccc2c1=O)c1ccc(O)cc1	22%[9.22 µM]	i	?	i
O=C(Nc1cc(C(F)(F)F)ccc1N1CCCC1)c1ccc2c(c1)OCO2	18µM*	i	-17%	i
CCCC1CC(C)(c2csc(Nc3ccc(OCC)cc3)n2)OC1=O (stereo unspecified)	18µM*	i	19%	i
Cc1ccc(-n2c(SCc3cccc(F)c3)nc3[nH]ncc3c2=O)cc1C	37%	i	.	?
CCc1cc(C(=O)Nc2ccc(S(=O)(=O)NC3=NCCCCC3)cc2)sc1C	-27%	i	-3%	25µM*
COc1ccccc1CN1CC(C(=O)N(CCO)Cc2cccs2)CCC1=O (stereo unspecified)	-3%	i	-1%	i
Nc1cc2c(cc1C(=O)c1ccccc1F)OCCO2	18µM*	i	3%	i
CCc1ccccc1Nc1nn2c(=O)c3ccc(C(=O)NC(C)C)cc3nc2s1	15%	i	-2%	i
COc1cc(C(=S)N2CCOCC2)ccc1OC(=O)c1cc([N+](=O)[O-])cc([N+](=O)[O-])c1	8%	i	0%	.
Cc1cccc(N2CCN(C(=O)C3CCN(S(=O)(=O)c4cccc5cccnc45)CC3)CC2C)c1 (stereo unspecified)	11%	i	7%	22µM*
COc1ccc(Cl)cc1NC(=O)CN(C)CC(=O)Nc1ccc(C)cc1Br	18µM*	i	3%	i
Cc1ccc(CSc2ncnc3c2cnn3Cc2ccccc2)cc1C	1µM*	i	-1%	i
COc1cc(OC)cc(C(=O)NCC(=O)OCC(=O)NC2CCCc3ccccc32)c1 (stereo unspecified)	18%	i	3%	.
O=C(CSc1nccc(=O)[nH]1)c1cc2ccccc2o1	8%	i	4%	i
Cc1cc(NS(=O)(=O)c2ccc(Br)s2)no1	10%	i	-1%	i
SMILES	TDP43 rescue	Abeta yeast res	aSyn rescue	FUS yeast rescue
Cc1ccc(N=c2ssnc2Cl)cc1	-93%	i	-72%	i
COc1cccc(CN(C)C(=O)c2ccc(N3CCCC3)c([N+](=O)[O-])c2)c1	20µM*	i	-1%	i
S=C(NCC1CCCO1)c1ccc(Br)cc1 (stereo unspecified)	11µM*	i	-8%	i
CCOc1ccc(NC(=O)CN2C(=O)C(c3ccc(Cl)cc3)=NC2(C)C)cc1	24%	i	.	i
Cc1onc(-c2ccc(Cl)cc2)c1-c1ccn(S(=O)(=O)c2cccc(Cl)c2)n1	.	.	.	i
NNc1nc(-c2ccccc2Cl)c2cc(Br)ccc2n1	16µM*	i	9%	i
O=C(C(=O)N1CCC(Cc2ccccc2)CC1)c1cccc(Br)c1	-9%	i	4%	i
COc1cccc(C2C(=O)N(C3CCCCC3)CC(=O)N2Cc2ccc(Cl)cc2)c1 (stereo unspecified)	?	i	.	i
O=C(COC(=O)c1ccccc1F)NC(=O)NC1CCCC1	-6%	i	-1%[1.84 µM]	i
CC(C)c1ccc(NC(=O)CSC2=Nc3ccccc3C3=NC(CC(=O)NC4CCCCC4)C(=O)N23)cc1 (stereo unspecified)	20%	i	.	32µM*
O=c1c2c3c(sc2nc2n1CCCCC2)CCCC3	13µM*	i	-4%	i
COc1ccc(N2CCN(C(=O)c3nc(SC)ncc3Cl)CC2)cc1	20µM*	i	.	i
Cc1nc(N2CCN(c3ccccc3)CC2)nc2c1C(=O)CCC2	13µM*	i	23%	i
Cc1ccc(CNC(=O)CCc2nnc3ccc(NCCCN4CCCC4=O)nn23)cc1	13%	i	?	i
C#CCOCCOCCOCCNc1nc(N2CCN(C(=O)CCCCCCCCCCNC(=O)[C@H]([C@@H](C)CC)n3cc(CCCCN=C(N)N)nn3)CC2)nc(N2CCN(C(=O)CCCCCCCCCCNC(=O)[C@@H]([C@H](C)O)n3cc(C)nn3)CC2)n1	1%	i	-61%	?
COc1ccc(/C=C/c2nc3ccccc3n2Cc2ccccc2OC)cc1	?	i	-12%	i
Cc1ccccc1-c1ccc(CN2C(C)C(=O)N(Cc3cn(Cc4ccco4)nn3)CCS2(=O)=O)cc1 (stereo unspecified)	35µM*	i	?	?
CC(=O)Nc1ccc(NC(=O)CSc2ccc(-c3cccnc3)nn2)cc1	15%	i	0%	i
CC(=O)Nc1ccc(OCC(O)Cn2cnc3ccccc32)cc1 (stereo unspecified)	-11%	i	-8%	i
O=C(CN1CCN(c2nc(-c3ccccc3)cs2)CC1)Nc1ccc2c(c1)OCO2	-6%	i	7%	i
CC(C)(C)N(Cc1ccccc1)C(=O)CN1C(=O)c2ccccc2C1=O	-11%	i	15%	i
Cc1ccc(CC(=O)Nc2nc3c(s2)CCCC3)cc1	16µM*	?	6%	i
CCOC(=O)c1nnn(-c2nonc2N)c1CSc1ccccc1	?	i	14%	i
CCOC(=O)N1CCC(N(CCN(C)C)C(=S)Nc2ccc(Oc3ccccc3)cc2)CC1	20%	i	20µM*	i
Cc1cc(C(=O)OCC(=O)Nc2cccc([N+](=O)[O-])c2)c(C)o1	16%	i	7%	.
O=C(NCCSc1c[nH]c2ccccc12)c1ccc(Cl)cc1	-9%	i	.	i
Cn1nc(-c2ccc(Cl)cc2)c2cc(C(=O)NCC3CCCO3)sc21 (stereo unspecified)	22µM*	i	?	i
Cc1cnc(C(=O)OC(C(=O)Nc2cc(C(F)(F)F)ccc2Cl)c2ccccc2)cn1 (stereo unspecified)	18µM*	?	2%	i
COC(=O)C1=C(C)NC2=C(C(=O)CC(C)(C)C2)C1c1ccsc1 (stereo unspecified)	-12%	i	-6%	i

Bioassay records: PubChem, National Center for Advancing Translational Sciences (NCATS)
